# Compound activity: PubChem, National Center for Advancing Translational Sciences (NCATS)
# D1 agonist: human D1 receptor agonism; AID 504660; actives 1% (n = 360,000); activation, % at 2 µM; HEK293 T-REx D1 cells, calcium flux, agonist mode
# Target sequence (P21728 whole entry, looked up): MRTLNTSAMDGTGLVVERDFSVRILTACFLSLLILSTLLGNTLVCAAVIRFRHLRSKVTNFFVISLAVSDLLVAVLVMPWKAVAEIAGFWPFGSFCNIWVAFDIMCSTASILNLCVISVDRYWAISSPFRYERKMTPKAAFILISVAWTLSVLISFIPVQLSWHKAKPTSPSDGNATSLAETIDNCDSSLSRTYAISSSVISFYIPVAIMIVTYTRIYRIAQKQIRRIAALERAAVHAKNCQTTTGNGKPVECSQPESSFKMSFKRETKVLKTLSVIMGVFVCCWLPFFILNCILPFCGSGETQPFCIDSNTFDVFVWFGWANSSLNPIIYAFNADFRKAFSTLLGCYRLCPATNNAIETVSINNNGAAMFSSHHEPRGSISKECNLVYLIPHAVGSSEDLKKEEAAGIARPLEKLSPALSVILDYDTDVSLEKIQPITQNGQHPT
#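 Agonism was scored from calcium flux recorded over 180 s (1 read/s) after pintool compound addition, following a 10-cycle baseline. Cells were inducible force-coupled HEK293 TREx D1, plated overnight at 30 C and loaded with no-wash calcium dye.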
# TRHR agonist: activates the human TRH receptor; P34981; TRHR cells, calcium flux fluo-8, FDSS agonist mode; activation, % at 2 µM; actives 0.18% (n = 360,000); AID 493084
#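 TRHR-expressing cells, plated overnight in medium with 10% serum, were loaded with fluo-8 calcium dye at room temperature. After a 10 s baseline, library compound was pin-added and calcium release was recorded kinetically (ex 480/em 530) as agonist response.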
# D1 PAM: potentiators of human D1 dopamine receptor; actives 0.036% (n = 360,000); HEK293 TREx D1 cells, calcium flux, dopamine EC20 potentiation; potentiation, % at 10 µM; P21728; AID 504651; in the data active = potentiation above about 30%
# TRHR enhancer: allosteric enhancers of human TRH receptor; P34981; TRHR cells, fluo-8 calcium fluorescence, EC20 TRH enhancement; enhancement, % at 2 µM; actives 0.66% (n = 360,000); AID 493056; in the data active = enhancement above about 30%
#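 Enhancer read-out: after compound pinning and an initial kinetic agonist-mode read, an EC20 of TRH (10 nM final) was injected and fluo-8 calcium signal (Ex 480/Em 530) followed at 1 s/cycle for 100 cycles in TRHR-expressing cells.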
# D1 antagonist: human D1 dopamine receptor antagonism | P21728 | HEK293 TREx D1 cells, calcium flux, dopamine EC80; stronger effect = lower value | activity change, negative = inhibition, % at 10 µM | actives 3.2% (n = 360,000) | AID 504652; in the data active = activity change below about -30%
#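 Antagonism measured as reduced calcium response to an EC80 dopamine addition following 180 s compound pre-read; cells were inducible HEK293 Trex D1 plated overnight at 30 C, read kinetically at 1 cycle/sec.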
# A number is an active result; . = inactive; / = no result shown; ! = repeats disagree. This is a sample that favours compounds with a hit; in the whole collection about 4.7% have one here. Cut-off read from the data, not from the text of the source, unless noted: active = activation above about 30%; inactive = the rest.
SMILES,D1 agonist,TRHR agonist,D1 PAM,TRHR enhancer,D1 antagonist
C/C(=N\NC(=O)c1ccco1)c1ccc(-c2ccccc2)cc1,.,.,.,.,.
CCC(C)(C(=O)NC1CCCC1)N(C(=O)c1cnccn1)c1ccccc1 (stereo unspecified),.,.,.,.,-45
Cc1ccc(NC(=O)Cn2c(=O)n(Cc3ccc(F)cc3)c(=O)c3cccnc32)cc1C,.,.,.,.,.
COc1ccc(C(CCN2CCCCC2)c2c(OC)cc(OC)c3c(-c4ccccc4)cc(=O)oc23)cc1 (stereo unspecified),55.5,.,.,.,-43.0
COc1ccc(C)cc1NS(=O)(=O)c1ccc2[nH]c(=O)c(=O)[nH]c2c1,.,.,.,.,.
Cc1ccc(N2CCN(C(=O)c3ccccc3)CC2)c(C)c1,.,.,.,.,.
CCCCN(CC)Cc1ccc(CNC(=S)Nc2cccc(F)c2)o1,34,.,.,.,.
CC(C)CNS(=O)(=O)c1ccc(N2CCCCS2(=O)=O)cc1,.,.,.,.,-44
COc1ccc2c(c1)C(=O)c1ccccc1CO2,.,.,.,.,.
COc1ccc2c(c1)CCCN2C(N)=Nc1ccc(Cl)cc1,48.6,.,.,.,-44.1
CN(C)c1cccc(C(=O)N(C)C2CCCN(Cc3ccccc3F)C2)c1 (stereo unspecified),.,.,.,31,.
CN(C)CCNS(=O)(=O)c1ccc(N2CCc3ccccc32)c([N+](=O)[O-])c1,64.5,.,.,.,.
Cc1cc(C)cc(NC(=O)c2cc(S(=O)(=O)N3CCCCC3)c[nH]2)c1,.,.,.,.,.
O=C(CSc1nncn2c1cc1sccc12)Nc1ccc(Br)cc1F,.,.,.,.,.
Cc1ccc(C(=O)NNC(=O)c2ccco2)cc1,.,.,.,.,.
CCOc1ccccc1N/C(=N/c1nc(C)cc(C)n1)NC(=O)Nc1ccc(Cl)c(Cl)c1,.,.,.,.,.
Cc1cccc(C(=O)NCC(=O)OCc2cc(=O)n3nc(C)sc3n2)c1,.,.,.,.,.
Cc1ccccc1OCC(O)Cn1c2ccccc2c2ccccc21 (stereo unspecified),.,.,.,.,.
COC(=O)CCSc1cc([N+](=O)[O-])cc2c1c(C1OCCO1)nn2-c1ccccc1,.,.,.,.,-35.6
COc1cccc2c1Oc1ncccc1N(C(=O)Nc1ccc(F)c(Cl)c1)C2,.,.,.,.,.
CCN1C(=O)C(CC(=O)Nc2ccc(OC)cc2)N(Cc2ccc(OC)c(OC)c2)C1=S (stereo unspecified),.,.,.,.,.
CCOc1cccc(-c2c(C(=O)N/N=C/c3ccsc3)nnn2-c2nonc2N)c1,72,.,.,.,.
CC(C)Oc1ccc(C(=O)Nc2cc(S(=O)(=O)N3CCOCC3)ccc2N2CCOCC2)cc1,.,.,.,.,-40.3
COc1cccc(N(CC(=O)NC2CCCCC2)C(=O)c2snc(C(N)=O)c2N)c1,.,.,.,.,-35.1
CN(C)c1ccc(CNC(=O)CCn2cccn2)cc1,.,.,.,.,.
SMILES,D1 agonist,TRHR agonist,D1 PAM,TRHR enhancer,D1 antagonist
CCn1c(C(=O)Nc2ccccc2C(=O)OC)cc2sc(Cl)cc21,.,.,.,.,.
O=C(O)CC(C(=O)Nc1ccc(Cl)cc1Cl)C1CCCO1 (stereo unspecified),.,.,.,.,-63
Cc1cccc(C)c1OCC(=O)NC1CC1,.,.,.,.,-46.7
COc1ccc(N2CCN(CCNC(=O)Nc3ccc(Cl)cc3)CC2)cc1,38,.,.,.,.
CCOc1ccccc1NC(=O)Cn1c(=O)n(Cc2ccco2)c(=O)c2cccnc21,.,.,.,44,.
COc1ccc(/C=C2\Oc3cc(OC(=O)N4CCOCC4)ccc3C2=O)c(OC)c1,37.4,.,.,.,.
O=C(Nc1ccc2oc(-c3ccccc3F)nc2c1)c1ccccc1Cl,.,.,.,.,-48.5
Cc1c(C(=O)NCc2ccccc2F)oc2ccccc12,.,.,.,.,.
